# Measured values published in PMC4336329 (PLoS ONE, 2015).
# About 14,000 (4.5%) of roughly 310,000 compounds showed an effect of 50% or more. The effect is printed as a negative number. Only a selection was taken, and strong results are over-represented in it overall.
# Biological target: human ether-à-go-go-related gene (hERG) potassium channel (human, UniProt Q12809)
# Assay: primary screen, population patch clamp on CHO cells stably expressing hERG; higher = less effect of the substance
# 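Also: peak tail current of the secondary pulse compared with the same well before compound.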
# Chain of human ether-à-go-go-related gene (hERG) potassium channel (Q12809 whole entry, looked up): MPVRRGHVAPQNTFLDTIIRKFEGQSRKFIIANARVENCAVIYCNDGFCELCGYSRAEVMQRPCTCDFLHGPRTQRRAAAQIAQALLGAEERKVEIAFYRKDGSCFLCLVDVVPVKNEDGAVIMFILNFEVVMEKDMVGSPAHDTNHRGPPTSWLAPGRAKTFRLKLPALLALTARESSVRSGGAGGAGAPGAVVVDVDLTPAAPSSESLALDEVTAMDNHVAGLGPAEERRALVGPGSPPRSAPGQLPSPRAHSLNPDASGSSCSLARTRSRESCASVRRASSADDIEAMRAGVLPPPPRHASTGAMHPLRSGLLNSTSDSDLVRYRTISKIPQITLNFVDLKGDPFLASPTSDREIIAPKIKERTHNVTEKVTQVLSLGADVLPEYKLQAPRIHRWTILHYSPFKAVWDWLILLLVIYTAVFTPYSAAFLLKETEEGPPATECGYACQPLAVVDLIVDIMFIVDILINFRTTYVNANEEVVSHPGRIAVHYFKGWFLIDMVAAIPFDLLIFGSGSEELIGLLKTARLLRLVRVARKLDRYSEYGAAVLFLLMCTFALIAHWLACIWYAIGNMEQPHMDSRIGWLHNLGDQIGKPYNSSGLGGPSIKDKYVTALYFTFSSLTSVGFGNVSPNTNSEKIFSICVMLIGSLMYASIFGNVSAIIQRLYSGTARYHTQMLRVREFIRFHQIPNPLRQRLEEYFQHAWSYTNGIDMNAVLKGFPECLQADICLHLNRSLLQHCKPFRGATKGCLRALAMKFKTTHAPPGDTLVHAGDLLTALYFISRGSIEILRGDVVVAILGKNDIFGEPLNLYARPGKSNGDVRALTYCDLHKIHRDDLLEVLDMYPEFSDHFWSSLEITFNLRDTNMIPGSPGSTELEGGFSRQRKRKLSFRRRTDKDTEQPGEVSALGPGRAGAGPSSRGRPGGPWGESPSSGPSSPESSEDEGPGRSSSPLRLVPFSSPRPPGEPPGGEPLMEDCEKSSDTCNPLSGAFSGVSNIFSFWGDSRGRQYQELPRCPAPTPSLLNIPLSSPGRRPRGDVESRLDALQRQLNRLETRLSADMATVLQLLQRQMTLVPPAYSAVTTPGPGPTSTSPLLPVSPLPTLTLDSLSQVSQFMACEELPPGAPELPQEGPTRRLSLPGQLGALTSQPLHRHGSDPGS
row,SMILES,"hERG current change (%, negative = inhibition) at 10uM"
1,Cc1ccc(NC(=O)N2CCN(Cc3ccc4c(c3)OCO4)CC2)cc1,-33.8%
2,O=C(CSCc1c(F)cccc1Cl)Nc1ccccc1C(=O)N1CCOCC1,5.4%
3,CN1C2C=C(N(CCc3ccccc3)C(=O)c3ccc(Cl)cc3)CC1CC2.Cl (stereo not drawn),-74.8%
4,O=C(c1ccco1)N1CCN(C(=O)c2cc3c(=O)oc4ccccc4c3s2)CC1,-62.9%
5,CC1=NN(C(=O)c2ccc(Cn3nc(C)c([N+](=O)[O-])c3C)cc2)C(O)(C(F)(F)F)C1 (stereo not drawn),-28.8%
6,COc1cccc(-c2nc(-c3ccccc3)no2)c1,1.72%
7,Cc1cc2c(cc1S(=O)(=O)CCC(=O)NC1CCC(C)CC1)OCC(=O)N2 (stereo not drawn),-14.7%
8,CCOC(=O)C1(CCOc2ccccc2)CCN(C(=O)CCSC)CC1,-42%
9,CCC(C)NC(=O)CCc1nc2ccccc2n1-c1ccccc1 (stereo not drawn),2.77%
10,O=C(CCc1nnc(C2CCCCC2)o1)N1CCCCC1CCn1cccn1 (stereo not drawn),3.65%
11,c1ccc(-c2nc(-n3ccnc3)nc(-n3ccnc3)n2)cc1,-69.4%
12,CCOc1ccc(N(C)S(=O)(=O)c2ccc(-c3ccc(=O)[nH]n3)s2)cc1,-15.6%
13,CCCCNC(=O)c1onc(CSc2ccc(F)cc2)c1C(=O)NCCCC,-10.2%
14,N#CC1=C(N)Oc2n[nH]c(-c3cccs3)c2C1C1CCCCC1 (stereo not drawn),8.73%
15,CCOc1cc(CN2CCCC(C(=O)c3cccc(C(F)(F)F)c3)C2)ccc1O (stereo not drawn),-61.2%
16,Cc1ccc(S(=O)(=O)Nc2c(C)nn(C)c2C)cc1,-4.07%
17,O=C(NC1CC2CCC(C1)N2Cc1ccccc1)c1ccccc1Br (stereo not drawn),-20.1%
18,COc1ccc(C)cc1S(=O)(=O)N(C)CC(=O)N1CCC(C)CC1,22.8%
19,COc1ccc(C(=O)N/C(=C\c2cccc([N+](=O)[O-])c2)C(=O)Nc2cccc(C(=O)O)c2)cc1,5.3%
20,CC(C)Oc1ccc(CN2CCCC(CO)(Cc3ccccc3)C2)cc1CO (stereo not drawn),-43.1%
21,CC(C)OC(=O)CSc1nnc(SCc2cccc3ccccc23)s1,7.07%
22,CC(=O)c1cc(C(=O)N2CCCC(C(=O)c3ccc(Cl)cc3)C2)cs1 (stereo not drawn),-31.9%

row,SMILES,"hERG current change (%, negative = inhibition) at 10uM"
1,Cc1ccnn1CC(=O)N/N=C/c1ccc2c(c1)OCO2,-7.72%
2,CCOC(=O)N1CCN(C(=O)CN(C)S(=O)(=O)c2ccc(Cl)cc2)CC1,8.13%
3,COc1ccc2[nH]cc(C(=O)CCl)c2c1,8.92%
4,COc1ccc2oc(C(=O)NCc3ccccc3CN3CCCC3)c(C)c2c1,-66.1%
5,O=C(NCc1ccncc1)c1cc(F)c(F)cc1Cl,14.2%
6,CC1CCN(CCCNC(=O)CN2CCN(Cc3ccc(Cl)cc3)C2=O)CC1,-55.2%
7,O=C(N/N=C/c1ccncc1)c1cc([N+](=O)[O-])cc([N+](=O)[O-])c1O,4.15%
8,CC(C)(C)c1cc(NC(=O)CSc2nnc(N)s2)n(-c2ccccc2)n1,-29.1%
9,CCOc1ccc(S(=O)(=O)N(C)CC(=O)NCc2ccc3c(c2)OCO3)cc1,-64.4%
10,Cn1c(SCC(=O)Nc2ccccc2F)nnc1-c1cccs1,-24.2%
11,CC(C)COC(=O)C1C2C=CC3(CN(C4CCCC4)C(=O)C13)O2 (stereo not drawn),-15.4%
12,Cc1cc(C)n(C(=O)CCCC(=O)n2nc(C)cc2C)n1,-4.17%
13,CN1CCN(S(=O)(=O)c2ccc(N(C)Cc3ccc(C(F)(F)F)cc3)c([N+](=O)[O-])c2)CC1,-5.45%
14,C=CCn1c(CNC(=O)c2cccs2)nnc1SCC(=O)c1ccc(Br)cc1,-19.3%
15,COc1ccccc1OCCCCN1CCN(c2ccccc2OC)CC1.O=C(O)C(=O)O,-43.1%
16,COc1ccc(CCn2c(=N)c(S(=O)(=O)c3ccccc3)cc3c(=O)n4ccccc4nc32)cc1,10.9%
17,CCOc1ccc(C(=O)Nc2ccccc2N2CCN(C(=O)c3ccccc3)CC2)cc1[N+](=O)[O-],-83.3%
18,COc1nnc(-c2ccc(N3CCOCC3)c(NC(=O)c3ccccc3)c2)c2ccccc12,-19.5%
19,COc1cccc(N2CCN(C(c3ccccn3)c3nnnn3C(C)(C)C)CC2)c1 (stereo not drawn),1.38%
20,CSCCC(NC(=O)c1ccco1)C(=O)N1CCCCCCC1 (stereo not drawn),-4.39%
21,CCN(CC)C(=O)Cn1cc(C(=O)C(=O)NCCCn2ccnc2)c2ccccc21,27.8%
22,COc1ccc(/C=N/c2nc3ccccc3n2CCN2CCCCC2)cc1OC,-14.3%

row,SMILES,"hERG current change (%, negative = inhibition) at 10uM"
1,CC(=O)c1ccc(N2C(=NC(=O)COc3ccccc3)SC3CS(=O)(=O)CC32)cc1 (stereo not drawn),-3.89%
2,COc1cccc(-n2c(CN3CCN(C)CC3)nc3ccc([N+](=O)[O-])cc3c2=O)c1,-33.1%
3,CCOC(=O)Cc1ccc(NC(=O)c2ccccc2Br)cc1,-7.9%
4,CCN(Cc1ccccc1)C(=O)c1oc2ccc(S(=O)(=O)N3CCOCC3)cc2c1C,-6.06%
5,COC(=O)CCC(=O)N1CCCC(CNS(=O)(=O)c2ccc(OC)cc2)C1 (stereo not drawn),39.4%
6,O=C(Cn1c(=O)n(CC2CCCO2)c(=O)c2ccccc21)c1ccc(Cl)c(Cl)c1 (stereo not drawn),-16.4%
7,COc1ccccc1CNC(=O)CS(=O)Cc1nc(-c2ccc(OC)c(OC)c2)oc1C (stereo not drawn),-6.47%
8,CCCCN(C(=O)c1ccc([N+](=O)[O-])s1)c1c(N)n(CC(C)C)c(=O)[nH]c1=O,5.29%
9,Cl.O=[N+]([O-])c1cc(CN(CCO)CCO)ccc1O,-2.79%
10,Cc1ccc(C2CC(=O)C(C=NCCN3CCN(C(=O)Cc4ccccc4)CC3)=C(O)C2)cc1 (stereo not drawn),-42.8%
11,Cc1cc(C(=O)O[C@H]2[C@H](Cc3ccccc3)NS(=O)(=O)[C@H]3C[C@@H]4C=C[C@]23O4)ccc1[N+](=O)[O-],-1.67%
12,O=C(Cc1ccccc1)N[C@H](c1ccccc1)P(=O)(O)CO,8.47%
13,Cl.O=[N+]([O-])c1ccccc1/C=N/NC1=NCCCCC1,-39.3%
14,CCc1cc(C(c2ccccn2)N2CCN(C)CC2)c(NC(=O)c2ccccc2)s1 (stereo not drawn),-59.1%
15,COc1ccccc1N1CCN(Cc2cccc(Br)c2)CC1.O=C(O)C(=O)O,-5.27%
16,NC(=O)[C@@H]1[C@@H]2C(=O)N(c3ccc(F)cc3)C(=O)[C@@H]2[C@H]2C=Cc3ccccc3N21,14.2%
17,COc1ccc(C(=O)N2CCC(O)(c3ccc(F)cc3)CC2)cc1OC,-38.6%
18,Cc1cc(NC(=O)c2cccc(S(=O)(=O)N3c4ccccc4CC3C)c2)no1 (stereo not drawn),-7.3%
19,O=C(c1ccc(CS(=O)c2ccccc2Cl)o1)N1CCCCCC1 (stereo not drawn),14.5%
20,Cc1cc(C)cc(OCC(=O)OCC(=O)N2CCc3ccccc32)c1,14.5%
21,CCCn1c(SCC(=O)Nc2ccccc2OC)nnc1-c1ccco1,-68.5%
22,CN(C)c1ccc(NC(=O)CN2CCC(C(=O)c3ccc(F)cc3)CC2)cc1,-32.1%

row,SMILES,"hERG current change (%, negative = inhibition) at 10uM"
1,CCOc1ccc(-n2c(-c3ccc(Cl)cc3)c[n+]3c2SCC3)cc1.[Br-],-80.9%
2,COc1cc(CN2CCCCC2)ccc1OCc1ccccc1.O=C(O)C(=O)O,-35.1%
3,CN(c1ccc(O)cc1)S(=O)(=O)c1ccc2ccccc2c1,-12.8%
4,CC1=C(C(N)=O)C(c2ccccc2[N+](=O)[O-])n2ncnc2N1 (stereo not drawn),7.69%
5,Cl.O=C(C(c1ccccc1)c1ccccc1)N1CCN(CC(O)COc2ccccc2)CC1 (stereo not drawn),-13.7%
6,Cc1cccc(-n2ccnc2CN2CCC(CO)(Cc3ccccc3)CC2)c1,-50.1%
7,CN1CCN(S(=O)(=O)c2ccc(Nc3ccc(F)cc3)c([N+](=O)[O-])c2)CC1,-51.3%
8,CC(=O)Nc1ccc(-c2csc(NC(=O)C3CCN(S(=O)(=O)c4cccs4)CC3)n2)cc1,-2.9%
9,NC(=O)CN1CCN(S(=O)(=O)c2ccc(Br)cc2)CC1,22.4%
10,CCn1cc(C(=O)NCCCN2CCCC2)c(=O)c2cc(S(=O)(=O)N3CCc4ccccc4C3)ccc21,-8.75%
11,CC(C)[C@H](NC(=O)c1ccc(F)cc1)C(=O)N(C)Cc1cccs1,-13.8%
12,CCc1[nH]nc(C(=O)N2CCCC(N3CCN(c4ccccc4C)CC3)C2)c1C (stereo not drawn),-23.8%
13,O=C(N/C(=C/c1cccs1)C(=O)N1CCCC1)c1ccccc1,6.44%
14,O=C(COc1ccc(S(=O)(=O)N2CCOCC2)cc1)N1CCN(Cc2ccc3c(c2)OCO3)CC1,-10%
15,CCn1nc(C)c(CNC(=O)C2CCC(=O)N(CCc3ccc(Cl)cc3)C2)c1C (stereo not drawn),-21.6%
16,Cc1cccc(N2CCN(CC(=O)Nc3nccs3)CC2)c1C,-45.3%
17,CC1CCC(N2CCN(c3ccc([N+](=O)[O-])cc3)CC2)CC1 (stereo not drawn),-74.8%
18,COCCCn1c(C(=O)NCCN2CCOCC2)cc2c(=O)n3cccc(C)c3nc21,-9.21%
19,Cc1ccc(C(=O)N/C(=C/c2cccs2)C(=O)N2CCCCCC2)cc1,-46%
20,Cc1cccc(-n2c(N)c(C(=O)NCCN3CCOCC3)c3nc4ccccc4nc32)c1,-57.1%
21,COc1ccc(Nc2cc(C)c3ccccc3n2)cc1,4.57%
